Experimental data: PubChem BioAssay
The source made the active and inactive calls. Unless noted, how the calls were made is not given here.

Key:
[1] = compound effects on lung adenocarcinoma cell viability – A549, calcein-AM fluorescence, 48 h, basal, profiling panel (AID 1162); conditions: higher = more signal; further: test concentration not given here
[2] = compound effects on differentiated 3T3-L1 adipocyte viability – cell-based, 3T3-L1 adipocytes, calcein-AM fluorescence, 48 h, basal, profiling panel (AID 1163); conditions: 3T3-L1 adipocytes viability, higher = more signal; further: test concentration not given here
[3] = compound effects on hepatocellular carcinoma cell viability – HepG2, calcein-AM fluorescence, 48 h, basal, profiling panel (AID 1164); conditions: higher = more signal; further: test concentration not given here
[4] = compound effects on multiple myeloma cell viability – MM1S, calcein-AM fluorescence, 48 h, basal, profiling panel (AID 1165); conditions: higher = more signal; further: test concentration not given here
[5] = calcein-AM signal in unstimulated myeloma cells – cell-based, calcein-AM fluorescence, 48 h, PK04 Diversity Set, profiling panel (AID 1166); conditions: RPMI8226 myeloma viability, higher = more signal;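 further: cells grown under basal conditions without added stimulus; test concentration not given here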
[6] = JC-1 mitochondrial signal, unstimulated HepG2 cells – cell-based, JC-1 fluorescence, 24 h, 100 nL compound, profiling panel (AID 1167); conditions: HepG2 mitochondrial potential, higher = more signal; further: test concentration not given here
[7] = JC-1 mitochondrial signal, unstimulated adipocytes – cell-based, JC-1 fluorescence, 3T3-L1 adipocytes, 24 h, 100 nL compound, profiling panel (AID 1168); conditions: JC-1 mitochondrial fluorescence, higher = more signal, called active from +8 up or from −8 down; further: test concentration not given here
[8] = JC-1 mitochondrial signal, unstimulated myeloma cells – cell-based, JC-1 fluorescence, RPMI8226, 24 h, 100 nL compound, profiling panel (AID 1169); conditions: JC-1 mitochondrial potential fluorescence, higher = more signal; further: test concentration not given here
[9] = JC-1 mitochondrial signal, unstimulated MM1S myeloma – cell-based, JC-1 fluorescence, 24 h, 100 nL compound, profiling panel (AID 1170); conditions: MM1S mitochondrial potential, higher = more signal; further: test concentration not given here
[10] = resazurin metabolic signal in A549 cells – cell-based, resazurin fluorescence, 24 h, PK04 Diversity Set, profiling panel (AID 1171); conditions: A549 viability, higher = more signal, called active from +8 up or from −8 down; further: test concentration not given here
[11] = resazurin metabolic signal in HepG2 cells – cell-based, resazurin fluorescence, 24 h, PK04 Diversity Set, profiling panel (AID 1172); conditions: HepG2 viability, higher = more signal; further: test concentration not given here
[12] = budding yeast growth changes without added modifier – OD600, strain BY4716, 24 h, basal condition, primary screen (AID 1173); conditions: S. cerevisiae BY4716 growth, OD600, 24 h; higher = more signal, called active from +8 up or from −8 down
[13] = viability profiling in MM1S myeloma cells – cell-based, resazurin fluorescence, basal, 24 h, PK04 Diversity Set, profiling panel (AID 1174); conditions: higher = more signal, called active from +8 up or from −8 down; further: test concentration not given here
[14] = biological target: Dihydroorotate dehydrogenase (quinone), mitochondrial (Plasmodium falciparum (isolate 3D7)) (UniProt Q08210); experiment: inhibition of P. falciparum DHODH – biochemical, C-terminal His tag, absorbance 600 nm, primary screen (AID 1175); conditions: PfDHODH enzyme, DCIP absorbance 600 nm; higher = more signal, called active from +8 up or from −8 down;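 further: recombinant parasite enzyme with a five histidine tag at its C terminus; test concentration not given here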
Dihydroorotate dehydrogenase (quinone), mitochondrial (Plasmodium falciparum (isolate 3D7)), sequence (Q08210 whole entry, looked up): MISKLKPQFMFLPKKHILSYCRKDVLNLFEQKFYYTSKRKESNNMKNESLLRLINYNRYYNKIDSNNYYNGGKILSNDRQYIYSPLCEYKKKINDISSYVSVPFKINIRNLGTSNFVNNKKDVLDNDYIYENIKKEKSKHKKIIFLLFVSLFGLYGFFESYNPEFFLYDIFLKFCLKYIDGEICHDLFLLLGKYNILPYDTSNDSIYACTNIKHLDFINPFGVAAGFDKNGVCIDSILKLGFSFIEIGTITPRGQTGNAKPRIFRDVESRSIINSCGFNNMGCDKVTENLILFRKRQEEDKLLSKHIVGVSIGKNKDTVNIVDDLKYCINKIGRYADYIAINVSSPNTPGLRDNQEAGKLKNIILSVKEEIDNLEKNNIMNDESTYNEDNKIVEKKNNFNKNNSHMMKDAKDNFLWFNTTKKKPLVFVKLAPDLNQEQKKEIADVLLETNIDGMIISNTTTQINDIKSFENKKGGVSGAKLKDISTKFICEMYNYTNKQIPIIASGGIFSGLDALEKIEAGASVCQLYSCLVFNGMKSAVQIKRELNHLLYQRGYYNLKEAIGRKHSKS

[15] = inhibition of PAO1 biofilm formation – strain PAO1, LB-PBS medium, absorbance 600 nm, primary screen (AID 1176); further: test concentration not given here; conditions: P. aeruginosa PAO1 growth/biofilm, A600, 12 h; higher = more signal
[16] = growth modulation of vineyard yeast isolate – strain RM11-1a, OD600, basal, 24 h, primary screen (AID 1177);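 further: cultures grown under basal conditions with no added stressor; test concentration not given here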; conditions: S. cerevisiae RM11-1a growth, OD600, 24 h; higher = more signal, called active from +8 up or from −8 down
[17] = growth of efflux-deficient E. coli DRC39 – strain DRC39, OD650, 24 h, E. coli filamentation inducers, primary screen (AID 1178);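 further: growth measured as culture turbidity by optical density at 650 nm; test concentration not given here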; conditions: E. coli DRC39 acrAB, higher = more signal, called active from +8 up or from −8 down
[18] = growth of efflux-deficient E. coli DRC39 – strain DRC39, OD650, 48 h, E. coli filamentation inducers, primary screen (AID 1179);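 further: screen aims at cell division blockers that make cells filament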; conditions: E. coli DRC39 delta-acrAB growth, higher = more signal, called active from +8 up or from −8 down
[19] = viability profiling in RPMI8226 myeloma cells – cell-based, resazurin fluorescence, basal, 24 h, PK04 Diversity Set, profiling panel (AID 1180); conditions: higher = more signal;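 further: RPMI8826 multiple myeloma cell line at 5000 cells per well; test concentration not given here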
[20] = biological target: E3 ubiquitin-protein ligase XIAP (Homo sapiens) (UniProt P98170); experiment: small molecules binding XIAP protein – biophysical, small-molecule microarray, fluorescence 635 nm, primary screen (AID 1181); conditions: higher = more signal;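 further: score merges 667 nm emission and signal to noise over triplicate slides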
E3 ubiquitin-protein ligase XIAP (Homo sapiens), sequence (P98170 whole entry, looked up): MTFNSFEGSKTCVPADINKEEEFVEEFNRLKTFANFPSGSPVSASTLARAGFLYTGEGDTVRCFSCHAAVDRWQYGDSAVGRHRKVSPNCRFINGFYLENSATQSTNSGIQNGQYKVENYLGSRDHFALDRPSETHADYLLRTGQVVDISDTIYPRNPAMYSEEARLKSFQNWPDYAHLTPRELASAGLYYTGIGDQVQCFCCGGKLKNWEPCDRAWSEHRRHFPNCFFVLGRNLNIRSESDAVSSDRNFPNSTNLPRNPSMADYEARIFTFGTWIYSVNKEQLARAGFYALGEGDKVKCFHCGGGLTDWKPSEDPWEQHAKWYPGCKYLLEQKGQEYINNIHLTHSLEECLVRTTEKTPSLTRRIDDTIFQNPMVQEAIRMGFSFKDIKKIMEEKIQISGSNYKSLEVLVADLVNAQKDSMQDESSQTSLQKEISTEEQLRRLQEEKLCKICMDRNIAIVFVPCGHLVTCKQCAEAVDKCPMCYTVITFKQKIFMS

Row | Compound | z-score [1] | z-score [2] | z-score [3] | z-score [4] | z-score [5] | z-score [6] | z-score [7] | z-score [8] | z-score [9] | z-score [10] | z-score [11] | z-score [12] | z-score [13] | composite z-score [14] | z-score [15] | z-score [16] | z-score [17] | z-score [18] | z-score [19] | composite z-score [20]
1 | C[C@H]1C2[C@H](Cc3ccccc3)NC(=O)[C@]23C(=O)NCC(=O)N2CCC[C@H]2C(=O)NC/C=C\C/C=C/C3[C@@H]2O[C@]12C (stereo not given in full) | 0.379 | 0.491 | 0.409 | 0.163 | -0.547 | -0.324 | 0.0628 (inactive) | -1.03 | 0.227 | 0.87 (inactive) | 0.825 | -1.82 (inactive) | 0.741 (inactive) | -0.173 (inactive) | -0.14 (inactive) | -0.939 (inactive) | 1.02 (inactive) | 0.741 (inactive) | 1.05 | -0.258
2 | CN(C)C(=O)[C@@]1(CCS(=O)(=O)c2ccccc2)N=C(c2ccc(OCCCO)cc2)O[C@H]1c1ccccc1N=[N+]=[N-] | 0.137 | -0.471 | 1.27 | -1.68 | -0.941 | 0.121 | -0.477 (inactive) | -1.32 | -0.591 | -0.217 (inactive) | -0.679 | 0.135 (inactive) | -0.517 (inactive) | -0.926 (inactive) | -0.0558 (inactive) | -0.241 (inactive) | -0.068 (inactive) | 0.0077 (inactive) | -1.68 | -0.0676
3 | C=C(CCCC)/C(=C/C[C@H](OC(C)=O)c1cccc(OCCO)c1)c1cc(C(=O)OC)ccc1OC | 2.28 | 0.477 | 0.651 | -0.965 | -2.14 | 2.19 | 0.18 (inactive) | -0.111 | 0.309 | 2.7 (inactive) | 2.33 | -0.456 (inactive) | 1.44 (inactive) | -0.989 (inactive) | 0.473 (inactive) | -0.515 (inactive) | 1.85 (inactive) | 1.34 (inactive) | 1.43 | -0.0297
4 | CCOC(=O)C1=CC[C@@H](c2ccccc2)N(S(=O)(=O)C[Si](C)(C)C)[C@H]1c1ccccc1 | -0.96 | 0.147 | 0.0425 | 0.0106 | 0.242 | -1.37 | -0.479 (inactive) | -0.687 | -0.667 | 0.946 (inactive) | 0.128 | 0.945 (inactive) | -0.013 (inactive) | 0.407 (inactive) | 0.257 (inactive) | -0.42 (inactive) | -0.618 (inactive) | -1.59 (inactive) | 0.343 | -0.125
